Measured values reported in the supplement of paper PMC12636033.
± gives the standard deviation of the averaged measurements. Over roughly 33,000 sequences, “E-score (rank enrichment, -0.5 to 0.5)” has its median near -0.0075; the highest 2% begin near 0.23. For the sample, the highest values were picked, then their nearest neighbours and some sequences at random.

system: WT Max(13-93) synthetic (M65Nle); experiment: PBM 8-mer E-score (E-score (rank enrichment, -0.5 to 0.5)); higher = stronger preferential binding
Procedure: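 Protein binding microarray (universal PBM chip covering all 10-mers in fixed probe flanks) with chemically synthesized human Max(13-93) bHLH-LZ analogs (not full-length Max) bearing noncanonical residues (hArg, Tha, Aib, Nle at 65) and aromatic Cys staples. Read-out per 8-mer (and its reverse complement): E-score (rank-based enrichment, -0.5 to 0.5) and Z-score of median probe intensity.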

Sequence	PBM 8-mer E-score
CTAACGCA	0.12 ± 0.0043
CACCATTA	-0.0432 ± 0.14
AACATGGC	0.118 ± 0.02
CAATGATC	-0.0206 ± 0.062
AGACGTAG	0.0572 ± 0.041
GAAAAATA	0.198 ± 0.08
ATGTAACG	0.0739 ± 0.012
AAGCATCC	0.0408 ± 0.066
CCGCGTAG	-0.0165 ± 0.042
TACATAAA	0.234 ± 0.02
CGACATGC	0.18 ± 0.013
AGCTAATG	-0.0403 ± 0.0067
CCTCGACC	-0.128 ± 0.09
CCTGGCCC	-0.288 ± 0.052
AAAACATG	0.28 ± 0.024
ACATGTAT	0.341 ± 0.019
ACCCCGCC	0.279 ± 0.035
ATGGCGAA	0.104 ± 0.068
TATAACAA	0.24 ± 0.026
GACGTGGA	-0.0291 ± 0.023
GTGATTAA	0.296 ± 0.066
AAAATATG	0.21 ± 0.0022

Sequence	PBM 8-mer E-score
ACATGAAT	0.245 ± 0.071
AGCCTGAC	-0.0941 ± 0.14
CCCTCCTA	0.0972 ± 0.061
GATCAAGA	-0.00477 ± 0.11
CGTGGCCA	0.131 ± 0.084
ACATGGTC	0.319 ± 0.016
GATAATCA	0.253 ± 0.14
CTATCTCC	-0.00138 ± 0.076
ATATTCAT	0.218 ± 0.056
ATTAGACG	0.136 ± 0.028
GTGTGCTA	0.0416 ± 0.009
AAGACACA	0.0963 ± 0.021
CTATATAA	0.0196 ± 0.063
ATCTTAGG	-0.0691 ± 0.031
AAGGAGCC	-0.118 ± 0.072
GAGCATGA	0.205 ± 0.03
GAGTGGGA	-0.0159 ± 0.0035
CCGACGTA	-0.103 ± 0.022
ATATTTTA	0.271 ± 0.033
ATATAAAA	0.257 ± 0.14
AATAGGCA	0.118 ± 0.0074
AAACAGTC	-0.0664 ± 0.047

Sequence	PBM 8-mer E-score
ATATATTA	0.256 ± 0.08
CACCGCGA	-0.226 ± 0.025
CCCTATCA	0.0698 ± 0.034
TAAGCTTA	0.152 ± 0.0028
ACACTAGG	-0.0884 ± 0.012
GTATGACA	0.245 ± 0.062
CTTTAAGA	0.0629 ± 0.086
AGTATACA	0.155 ± 0.15
CATGCACG	0.186 ± 0.11
TACATCTA	0.0666 ± 0.053
ACGTAACT	-0.0612 ± 0.056
CGTACACG	0.257 ± 0.018
CAAACAGG	0.0276 ± 0.019
ACCATGGT	-0.00014 ± 0.21
AATGTGGA	0.0921 ± 0.085
AATTATCA	0.273 ± 0.083
GCATGACA	0.2006 ± 0.0015
CTTTGCCA	-0.107 ± 0.097
CCACGCGA	0.0546 ± 0.083
CAGCGAGA	-0.174 ± 0.013
ACCAATAT	0.175 ± 0.057
ACATGATG	0.0731 ± 0.012

Sequence	PBM 8-mer E-score
TAGATTGA	-0.00515 ± 0.13
TATGAATA	0.151 ± 0.12
AAAGACAG	0.091 ± 0.049
GGGCCATA	0.00373 ± 0.018
ATGGCTAG	0.0642 ± 0.13
GTTTCGTA	0.0743 ± 0.067
CACATTCA	0.111 ± 0.11
AGGTGTAT	0.136 ± 0.019
ATGACACA	0.236 ± 0.042
ACTGCAGT	-0.0688 ± 0.15
AAGTTGGG	-0.0303 ± 0.066
CCTCGCGA	-0.00258 ± 0.05
AGTGTCAA	0.122 ± 0.14
AAAGTATT	0.118 ± 0.043
GTCATGTA	0.0154 ± 0.027
ACGCGTAA	0.105 ± 0.048
CTATATGA	0.0892 ± 0.063
ACAAATGT	0.277 ± 0.073
CAATGCGC	0.0235 ± 0.012
ACATACAG	0.219 ± 0.059
